From PubChem BioAssay
IL-1B inflam inh: qHTS for Inhibitors of Inflammasome Signaling: IL-1-beta AlphaLISA Primary Screen; activity change, % at 57.5 µM; THP-1 LPS/ATP IL-1B secretion, AlphaLISA, 16 h; active compounds read low; actives 4.7% (n = 360,000); AID 743279, 2014; in the data active means activity change below about -50%; inconclusive means mostly about -30% to -49%
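Secreted IL-1B measured by AlphaLISA bead assay after 16 h compound exposure of THP-1 cells; compounds (final up to 57.5 uM) added 1 h before LPS (250 ng/mL) and ATP (1.25 mM) stimulation; lower signal means less secretion.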
RORg inh: qHTS for inhibitors of ROR gamma transcriptional activity; Drosophila S2 Gal4-RORgamma UAS-luciferase reporter, 20 h; Potency, µM (highest dose often 53.6 µM), without a hit: at the highest dose activity change, negative = inhibition, actives largely listed as inhibitors; actives 5.4% (n = 310,000); further: potency means the concentration at half of the fitted maximal effect; nearly all actives have a fitted effect of over 60% in size
Target sequence (P51450 whole entry, looked up, the tested form may be a part): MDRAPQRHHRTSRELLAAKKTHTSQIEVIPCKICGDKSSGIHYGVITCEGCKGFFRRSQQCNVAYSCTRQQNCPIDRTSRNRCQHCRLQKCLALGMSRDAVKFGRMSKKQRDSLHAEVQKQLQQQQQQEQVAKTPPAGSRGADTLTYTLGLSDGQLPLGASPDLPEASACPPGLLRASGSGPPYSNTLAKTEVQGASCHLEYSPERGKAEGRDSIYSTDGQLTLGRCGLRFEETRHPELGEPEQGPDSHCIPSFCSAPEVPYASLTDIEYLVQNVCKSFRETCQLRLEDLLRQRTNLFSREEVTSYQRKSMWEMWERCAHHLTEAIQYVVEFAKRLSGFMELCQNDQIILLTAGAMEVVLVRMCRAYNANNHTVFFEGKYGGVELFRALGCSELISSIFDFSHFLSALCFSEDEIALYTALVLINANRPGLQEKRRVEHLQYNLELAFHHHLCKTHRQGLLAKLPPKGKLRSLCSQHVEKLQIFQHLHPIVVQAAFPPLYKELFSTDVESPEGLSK
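Luminescence from a UAS-regulated Photinus luciferase reporter in stably transfected Drosophila Schneider cells is measured; decreased signal marks ROR gamma inhibition. Fusion expression is induced by 700 uM copper sulfate for 20 hr.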
TDP1 cell noCPT: qHTS for Inhibitors of human tyrosyl-DNA phosphodiesterase 1 (TDP1): qHTS in cells in absence of CPT; DT40 Tdp1-/- hTDP1 cells, no CPT, ATP luminescence, 48 h; Potency, µM (doses to about 46.2 µM), without a hit: top-dose activity change, negative = growth inhibition, actives largely listed as inhibitors; actives 15% (n = 420,000); further: potency means the concentration at half of the fitted maximal effect; nearly all actives have a fitted effect of over 55% in size
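Cells were dispensed at 400 per well, compounds added by pin tool, plates incubated ≥48 hr at 37 °C, then CellTiter-Glo added for 30 min at room temperature before luminescence reading. Line: DT40 Tdp1-/- complemented with hTDP1; camptothecin omitted.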
LDHA inh: qHTS assay for inhibitors of human lactate dehydrogenase | activity change, % (values are at about 110 or 230 µM) | purified LDHA, NADH/diaphorase-resazurin fluorescence; active compounds read low | actives 0.15% (n = 480,000) | L-lactate dehydrogenase A chain (Homo sapiens), P00338 | AID 1347041, 2019; in the data active means activity change below about -30%; inconclusive means mostly about -25% to -30%;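 further: plate controls were DMSO wells for no effect and wells without enzyme for full effect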
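Remaining NADH was detected by diaphorase (0.133 mg/mL) converting 37 µM resazurin to fluorescent resorufin, read at 0 and 20 minutes. The preceding 5-minute room-temperature reaction used 2 nM LDHA, 0.2 mM sodium pyruvate and 0.06 mM NADH at pH 7.4.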
TDP1 cell CPT: qHTS for Inhibitors of human tyrosyl-DNA phosphodiesterase 1 (TDP1): qHTS in cells in presence of CPT. chicken DT40 Tdp1-/-;hTDP1 cells + 20 nM CPT, ATP luminescence, 48 h. actives 12% (n = 420,000). AID 686979, 2013. Potency, µM (top dose mostly 46.2 µM), for inactives: at the highest dose activity change, negative = growth inhibition, usual class: inhibitors; further: potency means the concentration at half of the fitted maximal effect; nearly all actives have a fitted effect of over 55% in size
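Cell growth measured by CellTiter-Glo luminescence after a minimum 48 h, 37 C compound exposure with 20 nM CPT in Tdp1-knockout DT40 cells stably expressing hTDP1, seeded 400/well; qHTS titration format.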
Gal4-VP16 FLuc: VP16 counterscreen qHTS for inhibitors of ROR gamma transcriptional activity | AID 2546, 2010 | Potency, µM (highest dose often 53.6 µM), for inactives: top-dose activity, negative = inhibition, hits mostly inhibitors | Drosophila S2 Gal4-VP16 UAS-luciferase, luminescence, 20 h | actives 3.5% (n = 310,000);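 further: Gal4-VP16 expression switched on by copper sulfate through the metallothionein promoter; potency means the concentration at half of the fitted maximal effect; nearly all actives have a fitted effect of over 50% in size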
Numbers without * were called inactive; ? = inconclusive; / = not tested or not shown; ! = a repeat was not active; [ ] = dose if it differs, or a comment. Only some compounds are listed: those with a hit (about 18% of all), similar ones and a draw of the others. Unless noted, the call rests on the fitted dose curve; in most records, active means well fitted curve in the direction sought with a large enough effect; inconclusive means small, poorly fitted or top-dose-only effect, or another doubt; inactive means no such curve, though single readings can be large; an effect the other way counts as inactive or inconclusive. Unless noted, on the % scale 0 is the no-effect control and ±100 the full control effect.

SMILES | IL-1B inflam inh | RORg inh | TDP1 cell noCPT | LDHA inh | TDP1 cell CPT | Gal4-VP16 FLuc
COc1ccc(NC(=S)NCCSc2ccc(Cl)cc2)c(OC)c1 | -27 | 1.1µM* | ? | 2 | ? | 0%[0.365 µM]
COc1cc(Cl)c(NC(=O)c2ccc3c(=O)n4c(nc3c2)CCCCCC4)cc1OC | / | / | / | 2 | / | /
CCOC(=O)c1c(C)oc2nc(C)nc(NCc3ccc(C)cc3)c12 | / | / | ? | 8 | -99% | /
COc1ccc2c(c1)c(C(C(=O)O)N1CCN(c3cccc(Cl)c3)CC1)cn2CCC(=O)O (stereo not drawn) | / | / | / | 1 | / | /
COc1ccc(C)cc1-c1csc(NC(=O)c2ccccc2OCc2noc(C)n2)n1 | / | / | / | 4 | / | /
NNc1nc(NCc2ccccc2)nc(N2CCOCC2)n1 | -20 | ? | ? | -4 | -7% | ?
Cc1ccccc1CNC(=O)c1cc2cc(S(=O)(=O)N3CCCCC3)ccc2n1C | / | / | 18µM* | -11 | ? | /
COc1cccc(NC(=O)CNc2ccccc2C(=O)NC2CC2)c1 | / | / | / | 3 | / | /
O=[N+]([O-])c1cc(S(=O)(=O)N2CCCC2)ccc1NCCc1ccccc1 | 28 | 17% | ? | 1 | ? | -10%
COc1ccc(C(=O)CSc2nnc(CN3CCCCC3)n2-c2ccc(Cl)cc2)cc1OC | -13 | 32% | 21µM* | 4 | ? | -2%
Cc1nc(SC(C)C)c2c(=O)n(C)c(=O)n(CC(C)C)c2n1 | / | / | / | 1 | / | /
CC12c3ccccc3C(c3ccccc31)C1C(=O)N(c3ccncc3)C(=O)C12 (stereo not drawn) | 0 | ? | 16µM* | -1 | 16µM* | -7%
O=C(N[C@H]1CCC(=O)N([C@H](CSc2ccccc2)Cc2ccccc2)CC1)OCc1ccccc1 | -22 | 11% | 20µM* | 2 | ? | -3%
CC(=O)CSc1ccc(-c2nc3ccccc3[nH]2)cn1 | -58* | 10µM* | 8.2µM* | -6 | 10µM* | 11µM*
Cc1ccc(-c2nnc(SCC(=O)Nc3c(C)nn(-c4ccccc4)c3C)n2N)cc1 | / | / | / | 3 | / | /
CCOC(=O)N1CCC(NC(=O)c2ccc3c(c2)N(Cc2ccc(C)cc2)CCS3)CC1 | 24 | -4% | 21µM* | -5 | 21µM* | 0%
COc1cc(-c2nn3c(Cc4ccccc4)nnc3s2)cc(OC)c1OC | -7 | -7% | ? | 4 | 35µM* | -14%
O=C(CC1C[C@H](C(=O)N2CCOCC2)[C@@]2(CCC3CCCC3)c3[nH]c4ccccc4c3CCN2C1=O)NCc1ccco1 (stereo partly drawn) | ? | / | ? | 0 | 21µM* | /
Cc1ccc2nc(Nc3nc(C)c(Cc4cccc(Cl)c4)c(=O)[nH]3)nc(C)c2c1 | / | / | / | 0 | / | /
COc1ccc(C(=O)Nc2nc3c(s2)Cc2cc(OC)ccc2-3)cc1 | -53* | ? | ? | 22 | ? | 35µM*
O=C(Nc1ccccc1F)c1cc2cc(Br)ccc2oc1=O | / | / | / | 2 | / | /
COc1ccc2c(c1)Cc1sc(NC(=O)c3cccc(Br)c3)nc1-2 | / | / | ? | 19 | ? | /
Cc1ccc2nc(-c3ccc(SCC(=O)N4CCc5ccccc54)nc3)[nH]c2c1 | 21 | -36% | 13µM* | 2 | ? | ?
COCCCn1c(C(C)Oc2ccc(C(C)(C)C)cc2)n[nH]c1=S (stereo not drawn) | / | / | / | -2 | / | /
O=C(c1ccc(SCc2ccco2)c([N+](=O)[O-])c1)N1CCOCC1 | -5 | ? | -25% | -4 | -16% | -5%[10 µM]
SMILES | IL-1B inflam inh | RORg inh | TDP1 cell noCPT | LDHA inh | TDP1 cell CPT | Gal4-VP16 FLuc
Cc1ccsc1C(=O)N(CC#N)C1CC1 | / | / | / | -3 | / | /
Cc1ccc(NC(=O)CSc2nc3ccccc3n2CC(=O)N(C)C2CCCCC2)cc1C | / | / | 18µM* | -10 | ? | /
CCN(C(=O)Cn1nc(Cc2ccncc2)c2ccccc2c1=O)c1cccc(Cl)c1 | / | / | 21µM* | -10 | ? | /
Cc1ccc2c(c1)c1c3n2CCCN(Cc2ccccc2)C3CCC1 (stereo not drawn) | -7 | 1% | ? | 1 | ? | 2%
CCc1ccc(NC(=O)CSc2nc3ccccc3nc2N2CCCCC2)cc1 | 32 | -1% | 10µM* | -1 | ? | -13%
O=C(CCc1cccnc1)NC(C1CC1)C1CC1 | / | / | / | 1 | / | /
Cc1ccsc1-c1nc(C(N)=O)c2[nH]c(=O)n(-c3ccc(Cl)cc3)c2n1 | -21 | 5% | 4.1µM* | -9 | 5.8µM* | -3%
O=C(NC1(c2ccccc2)CCC1)c1cccc(C(F)(F)F)c1 | / | / | / | -1 | / | /
Cc1cc(OCC(=O)NCCCN(C)C)c2c(C)c(C)c(=O)oc2c1 | / | / | / | -25 | / | /
Cc1ccc(C(=O)/C=C/c2ccccc2F)o1 | / | / | / | -7 | / | /
CCC(C(=O)Nc1ccc(C(C)=O)cc1)n1c(C)c2cnn(-c3ccccc3)c(=O)c2c1C (stereo not drawn) | / | / | ? | 4 | 23µM* | /
O=C(Nc1ccc(NC(=S)NC(=O)c2cccs2)cc1)c1ccco1 | -7 | 11µM* | 1% | -4 | -8% | -22%
C[n+]1ccc(/C=C/c2ccc(C=S)cc2)c2ccccc21 | / | / | 3.2µM* | -15 | 4µM* | /
Cc1nc2nc(SCC(=O)c3ccc4ccccc4c3)[nH]c2cc1Br | / | / | / | 3 | / | /
CC1=CC(=Nc2c(C)n(C)n(-c3ccccc3)c2=O)C=C(C)C1=O | 0 | ? | 21µM* | 40 | ? | ?
CCOc1ccc(-c2nnc(SCc3nc4ccccc4[nH]3)n2N)cc1 | -64* | -42% | -2% | -2 | -20% | 7%
COc1ccc(CN2C(=O)C(NC(=O)c3ccccc3C)(C(F)(F)F)N=C2c2ccccc2)cc1 (stereo not drawn) | / | / | 15µM* | 1 | 21µM* | /
CC(=O)C(C(c1ccccc1)N1CCOCC1)N1CCOCC1 (stereo not drawn) | -3 | / | 18µM* | -9 | ? | /
OC(CN1CCNCC1)Cn1c2ccccc2c2ccccc21 (stereo not drawn) | -27 | -2% | -15% | -6 | -29% | 14%
